Screening results deposited in PubChem BioAssay by several laboratories.
Peg3 prom inh: inhibitors of Peg3 promoter. hit rate 1.7% among 360,000. HeLa PEG-Prom luciferase reporter, luminescence, overnight. inhibition, % at 20 µM. AID 588405;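 active = inhibition of at least 50% at 20 µM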
HIF-2a inh: blocks HIF-2a reporter activity | 786-0 RCC cells HIF-2a reporter, luciferase luminescence, overnight | inhibition, % at 18.8 µM | hit rate 0.72% among 360,000 | AID 624352;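 active = inhibition of the luminescence signal of 40% or more relative to plate controls, in a single-dose primary screen at 18.75 µM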
CF NFkB block: cystic fibrosis NF-kB activation inhibition; inhibition, % at 5 µM; AID 588850; KKLEB NF-kB-GFP reporter, PAF-induced, GFP fluorescence overnight; hit rate 0.86% among 360,000;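 active = at least 50% inhibition at 5 µM, scaled per plate between neutral and stimulator controls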;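 also: PAF is a Pseudomonas aeruginosa culture filtrate used as stimulus; plate controls were PAF-stimulated DMSO wells for no effect and unstimulated DMSO wells for full effect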
Mdm2-MdmX inh: human Mdm2/MdmX binding inhibition. O15151+Q00987. hit rate 3% among 330,000. SaOS-2 split-luciferase Mdm2/MdmX complementation, luminescence. inhibition, % at 8 µM;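 active = inhibition of at least 50% at 8 µM in the primary screen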
KKLEB cytotox: CF airway cell cytotoxicity counter-screen | KKLEB CF airway cells viability, ATPlite luminescence, overnight; active compounds read low; cells stimulated with P. aeruginosa culture filtrate | activity change (cytotoxicity), % at 5 µM | hit rate 0.36% among 360,000 | AID 602141;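 active = corrected activity change at or below -50% at 5 µM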
ABHD5-PLIN5 inh: blocks binding of human ABHD5 to perilipin-5. Q00G26+Q8WTS1. Split G. princeps luciferase complementation, luminescence, 4 h. inhibition, % at 4 µM. hit rate 0.78% among 360,000;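 active = inhibition above the mean inhibition across every tested compound plus 3 SD, cut at about 22% in these data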;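 also: 0% = DMSO only wells and the 100% control is not disclosed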
Target sequence (Q00G26 whole entry, looked up): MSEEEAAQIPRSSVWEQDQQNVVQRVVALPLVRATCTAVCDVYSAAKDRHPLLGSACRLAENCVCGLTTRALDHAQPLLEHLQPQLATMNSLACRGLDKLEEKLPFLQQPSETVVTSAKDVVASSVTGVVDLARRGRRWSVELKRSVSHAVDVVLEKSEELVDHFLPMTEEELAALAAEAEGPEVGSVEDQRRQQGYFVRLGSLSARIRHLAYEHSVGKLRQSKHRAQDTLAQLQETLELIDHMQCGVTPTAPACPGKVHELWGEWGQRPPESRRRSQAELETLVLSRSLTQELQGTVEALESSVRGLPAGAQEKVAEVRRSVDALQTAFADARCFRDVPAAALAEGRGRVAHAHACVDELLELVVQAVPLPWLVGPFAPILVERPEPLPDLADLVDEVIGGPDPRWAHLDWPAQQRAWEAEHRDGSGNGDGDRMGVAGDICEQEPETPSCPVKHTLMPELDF
Target sequence (Q8WTS1 whole entry, looked up): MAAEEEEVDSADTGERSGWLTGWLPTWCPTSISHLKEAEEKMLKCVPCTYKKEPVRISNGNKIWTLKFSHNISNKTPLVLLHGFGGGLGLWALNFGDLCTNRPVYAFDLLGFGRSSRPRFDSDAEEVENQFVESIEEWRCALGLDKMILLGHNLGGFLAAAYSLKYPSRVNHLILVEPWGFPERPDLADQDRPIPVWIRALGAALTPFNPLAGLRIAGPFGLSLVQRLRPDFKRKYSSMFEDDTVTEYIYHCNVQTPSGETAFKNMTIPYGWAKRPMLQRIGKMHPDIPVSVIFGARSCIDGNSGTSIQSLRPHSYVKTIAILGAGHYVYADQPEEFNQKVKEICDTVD
ABHD5-PLIN5 conf: confirmation of human ABHD5-PLIN5 interaction inhibitors; hit rate 67% among 2,200; biochemical ABHD5-PLIN5 interaction, luminescence; AID 651612; shares compounds with ABHD5-PLIN5 inh; inhibition, % at 4 µM; in the data active = inhibition above about 23%;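 also: 0% = DMSO vehicle wells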
HNF4 split-luc: HNF4 split-luciferase signal hit, counter-screen; inhibition, % at 4 µM; shares compounds with ABHD5-PLIN5 inh; AID 651674; hit rate 77% among 2,200; HNF4 dimerization, luminescence, biochemical;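 active = mean inhibition across replicate wells exceeding the computed hit threshold, cut at about 13% in these data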;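 also: light from luciferase halves that rejoin when HNF4 fusion proteins dimerize; 0% = DMSO only wells and the 100% control is not given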
HIF-2a conf: confirmation of HIF-2a inhibitors | shares compounds with HIF-2a inh | 786-0 RCC cells, HIF-2a luciferase reporter luminescence, overnight | inhibition, % at 18.8 µM | hit rate 56% among 1,800;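 active = mean inhibition across four replicates of at least 40 percent at the single tested concentration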
HIF-1a cs: HIF-1a inhibition counter-screen for HIF-2a hits | shares compounds with HIF-2a inh | MiaPaCa-2 HIF-1a luciferase reporter, desferoxamine, overnight | inhibition, % at 18.8 µM | hit rate 72% among 1,800 | AID 651589;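 active = mean inhibition of the reporter signal across four replicates at the single tested dose of 50% or more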
* hit, by the source's call; · = not tested or not shown. Shown are actives, neighbours in structure and some others; about 4.6% of the full set was active somewhere.

SMILES	Peg3 prom inh	HIF-2a inh	CF NFkB block	Mdm2-MdmX inh	KKLEB cytotox	ABHD5-PLIN5 inh	ABHD5-PLIN5 conf	HNF4 split-luc	HIF-2a conf	HIF-1a cs
C[C@H](CO)N1C[C@H](C)[C@@H](CN(C)Cc2ccccc2)Oc2c(NC(=O)Cc3ccccc3)cccc2C1=O	27	-3	4	24	-2	9	·	·	·	·
NC(=O)c1ncn([C@@H]2O[C@H](CNCc3cccn3-c3ccncc3)[C@@H](O)[C@H]2O)n1	-2	-1	9	·	1	6	·	·	·	·
COc1ccc(CN2[C@@H](CC(C)=O)c3ccc(/C=C/C(C)=O)cc3S2(=O)=O)cc1	106*	43*	22	8	9	35*	70*	62*	6	48
COc1cccc(N2[C@@H](CC(C)=O)c3ccc(/C=C/C(C)=O)cc3S2(=O)=O)c1	100*	45*	-26	32	2	32*	65*	57*	12	32
N#Cc1ccc(/C=C/C(=O)c2cccnc2)cc1	70*	14	-2	15	1	82*	92*	96*	·	·
O=C(NCc1cccnc1)/C(=C\c1ccc(-c2ccc(Cl)c(Cl)c2)o1)S(=O)(=O)c1ccccc1	102*	97*	99*	·	-98*	77*	101*	97*	99*	106*
COc1ccc(NC(=O)COC(=O)C2CCN(S(=O)(=O)c3cccs3)CC2)cc1OC	-5	10	-26	1	7	-3	·	·	·	·
O=C(/C=C/c1ccc(F)cc1)c1ccccc1Br	104*	59*	57*	35	-37	56*	96*	88*	43*	106*
O=C1NC(=Nc2ccc(O)cc2)S/C1=C\C=C\c1ccco1	-225	-246	9	27	13	33*	27*	45*	·	·
CC1(C(=O)NCc2ccc(C(F)(F)F)cc2)CCN1Cc1c(F)cccc1F (stereo not drawn)	7	13	21	·	-4	4	·	·	·	·
Cn1cnc([N+](=O)[O-])c1S(=O)(=O)Oc1ccc(Cl)cc1	103*	81*	94*	·	-98*	73*	85*	104*	30	26
CC(=O)/C(=C/c1ccccc1)C(=O)Nc1ccccc1C	73*	92*	26	45	-12	39*	86*	71*	88*	103*
CC(=O)Oc1ccc(C(=O)O)c(OC(C)=O)c1	-2	13	19	9	-1	-1	·	·	·	·
COC(=O)c1c(C(=O)OC)c(-c2cccc(F)c2)n2c1CS(=O)(=O)C2	13	-6	9	33	-3	3	·	·	·	·
CCC(CC)CC1CN2CCc3cc(OC)c(OC)cc3C2CC1(O)CC (stereo not drawn)	-7	5	12	·	5	-6	·	·	·	·
COc1cc(C)ccc1S(=O)(=O)NC(=O)C1(C)CCN1C(=O)Cc1ccc(Cl)cc1Cl (stereo not drawn)	0	14	-23	·	6	-3	·	·	·	·
Cc1ccc(S(=O)(=O)CC(CN2CCOCC2)N2CCOCC2)cc1 (stereo not drawn)	6	9	-11	-30	13	-1	·	·	·	·
O=C1C=CC(=O)N1c1cccc(-c2ccccc2)c1	109*	76*	8	-3	5	28*	51*	94*	68*	40
CC(=O)NC(c1cccc(F)c1)c1nc(-c2cccc(C(F)(F)F)c2)cs1 (stereo not drawn)	0	-9	-48	·	6	0	·	·	·	·
CN(C)c1ccc2cc(S(=O)(=O)O)cc(O)c2c1	20	6	-6	·	13	26*	9	13*	·	·
CN(CC(=O)N1CCCC1)S(=O)(=O)c1ccc(Cl)cc1	1	3	4	-25	-8	27*	5	3	·	·
O=S1(=O)C[C@H](N2CCCC2)[C@@H](COCc2ccccc2)N1	10	20	-14	·	0	12	·	·	·	·
O=C(O)CCN1C(=O)/C(=C/c2cn(-c3ccccc3)nc2-c2cccs2)SC1=S	4	-11	-3	10	5	-2	·	·	·	·
O=C(C(=Cc1ccc(F)cc1)C(=O)c1ccccc1)c1ccccc1	100*	85*	37	·	-7	94*	97*	87*	43*	102*
CC(C)CC(NC(=O)OCc1ccccc1)C(=O)NC(Cc1ccccc1)C(=O)CCl (stereo not drawn)	93*	48*	34	·	-18	24*	88*	88*	73*	87*
SMILES	Peg3 prom inh	HIF-2a inh	CF NFkB block	Mdm2-MdmX inh	KKLEB cytotox	ABHD5-PLIN5 inh	ABHD5-PLIN5 conf	HNF4 split-luc	HIF-2a conf	HIF-1a cs
COc1ccc(-n2c(O)c(/C=N/NS(=O)(=O)c3ccc(C)c([N+](=O)[O-])c3)c3ccccc3c2=O)cc1OC	-9	7	-32	-1	16	0	·	·	·	·
COc1ccc(Cc2nc3c4c(ncn3n2)Oc2ccc3ccccc3c2C4c2ccc(OC)c(OC)c2)cc1 (stereo not drawn)	12	12	-9	33	-1	-4	·	·	·	·
O=C(CSc1nc2ccccc2c(=O)n1CCCC(=O)N1CCCC1)NCc1ccco1	11	17	2	18	-7	4	·	·	·	·
Nc1[nH]c(C(=O)c2ccccc2)c(-c2ccccc2C(F)(F)F)c1C(=O)NCc1cccc2ccccc12	·	-37	·	·	·	-3	·	·	·	·
C#CCN(C[C@@H]1[C@@H](OC(=O)NCC2CCCCC2)[C@@H](OC(=O)NCC2CCCCC2)Cn2c(=O)ccc(=O)n21)S(=O)(=O)c1ccc(C)cc1	106*	97*	106*	·	-97*	42*	57*	18*	99*	107*
Cc1cc(-n2cnnn2)ccc1C(C)C	-36	-31	6	-1	-12	1	·	·	·	·
CCOC(=O)/C(=C\c1ccc(Cl)cc1)c1nc2sc(C)c(C)c2c(=O)[nH]1	108*	94*	80*	38	-57*	46*	99*	77*	98*	107*
O=C(/C=C/c1ccccc1)CC(O)(c1ccccc1)C(F)(F)C(F)F (stereo not drawn)	101*	70*	23	25	-34	82*	98*	77*	53*	106*
C=C1C(=O)c2sccc2C(c2ccc(OC)c(OC)c2)C1COC(C)=O (stereo not drawn)	105*	87*	84*	·	-92*	79*	95*	108*	99*	106*
C=CCN1C(=O)c2ccccc2NC1c1ccc(Br)s1 (stereo not drawn)	21	6	-7	0	12	2	·	·	·	·
